A selection: hits, their analogues and other compounds. The true share with any hit is near 10%.
JMJD2A Tudor inh = JMJD2A Tudor domain (human) inhibition; AlphaScreen JMJD2A-Tudor / H3K4me3 peptide binding; 390,000 compounds, 4.4% hits; Potency, µM (highest dose often 114 µM), inactives show at the highest dose activity change, negative = inhibition, usual class: inhibitors; O75164; note: potency is the fitted concentration of half-maximal effect; % is set by controls: 0 for no effect and ±100 for the full control effect; nearly all actives have a fitted effect of over 50% in size
BAZ2B block = BAZ2B (human) inhibition | 360,000 compounds, 4.4% hits | AlphaScreen BAZ2B-H3K14Ac peptide displacement | Potency, µM (titrated, usually from 114 µM), for inactives: top-dose activity change, negative = inhibition, most hits filed as inhibitors; note: potency is the fitted concentration of half-maximal effect; % is set by controls: 0 for no effect and ±100 for the full control effect; nearly all actives have a fitted effect of over 60% in size
Target sequence (Q9UIF8 whole entry, looked up): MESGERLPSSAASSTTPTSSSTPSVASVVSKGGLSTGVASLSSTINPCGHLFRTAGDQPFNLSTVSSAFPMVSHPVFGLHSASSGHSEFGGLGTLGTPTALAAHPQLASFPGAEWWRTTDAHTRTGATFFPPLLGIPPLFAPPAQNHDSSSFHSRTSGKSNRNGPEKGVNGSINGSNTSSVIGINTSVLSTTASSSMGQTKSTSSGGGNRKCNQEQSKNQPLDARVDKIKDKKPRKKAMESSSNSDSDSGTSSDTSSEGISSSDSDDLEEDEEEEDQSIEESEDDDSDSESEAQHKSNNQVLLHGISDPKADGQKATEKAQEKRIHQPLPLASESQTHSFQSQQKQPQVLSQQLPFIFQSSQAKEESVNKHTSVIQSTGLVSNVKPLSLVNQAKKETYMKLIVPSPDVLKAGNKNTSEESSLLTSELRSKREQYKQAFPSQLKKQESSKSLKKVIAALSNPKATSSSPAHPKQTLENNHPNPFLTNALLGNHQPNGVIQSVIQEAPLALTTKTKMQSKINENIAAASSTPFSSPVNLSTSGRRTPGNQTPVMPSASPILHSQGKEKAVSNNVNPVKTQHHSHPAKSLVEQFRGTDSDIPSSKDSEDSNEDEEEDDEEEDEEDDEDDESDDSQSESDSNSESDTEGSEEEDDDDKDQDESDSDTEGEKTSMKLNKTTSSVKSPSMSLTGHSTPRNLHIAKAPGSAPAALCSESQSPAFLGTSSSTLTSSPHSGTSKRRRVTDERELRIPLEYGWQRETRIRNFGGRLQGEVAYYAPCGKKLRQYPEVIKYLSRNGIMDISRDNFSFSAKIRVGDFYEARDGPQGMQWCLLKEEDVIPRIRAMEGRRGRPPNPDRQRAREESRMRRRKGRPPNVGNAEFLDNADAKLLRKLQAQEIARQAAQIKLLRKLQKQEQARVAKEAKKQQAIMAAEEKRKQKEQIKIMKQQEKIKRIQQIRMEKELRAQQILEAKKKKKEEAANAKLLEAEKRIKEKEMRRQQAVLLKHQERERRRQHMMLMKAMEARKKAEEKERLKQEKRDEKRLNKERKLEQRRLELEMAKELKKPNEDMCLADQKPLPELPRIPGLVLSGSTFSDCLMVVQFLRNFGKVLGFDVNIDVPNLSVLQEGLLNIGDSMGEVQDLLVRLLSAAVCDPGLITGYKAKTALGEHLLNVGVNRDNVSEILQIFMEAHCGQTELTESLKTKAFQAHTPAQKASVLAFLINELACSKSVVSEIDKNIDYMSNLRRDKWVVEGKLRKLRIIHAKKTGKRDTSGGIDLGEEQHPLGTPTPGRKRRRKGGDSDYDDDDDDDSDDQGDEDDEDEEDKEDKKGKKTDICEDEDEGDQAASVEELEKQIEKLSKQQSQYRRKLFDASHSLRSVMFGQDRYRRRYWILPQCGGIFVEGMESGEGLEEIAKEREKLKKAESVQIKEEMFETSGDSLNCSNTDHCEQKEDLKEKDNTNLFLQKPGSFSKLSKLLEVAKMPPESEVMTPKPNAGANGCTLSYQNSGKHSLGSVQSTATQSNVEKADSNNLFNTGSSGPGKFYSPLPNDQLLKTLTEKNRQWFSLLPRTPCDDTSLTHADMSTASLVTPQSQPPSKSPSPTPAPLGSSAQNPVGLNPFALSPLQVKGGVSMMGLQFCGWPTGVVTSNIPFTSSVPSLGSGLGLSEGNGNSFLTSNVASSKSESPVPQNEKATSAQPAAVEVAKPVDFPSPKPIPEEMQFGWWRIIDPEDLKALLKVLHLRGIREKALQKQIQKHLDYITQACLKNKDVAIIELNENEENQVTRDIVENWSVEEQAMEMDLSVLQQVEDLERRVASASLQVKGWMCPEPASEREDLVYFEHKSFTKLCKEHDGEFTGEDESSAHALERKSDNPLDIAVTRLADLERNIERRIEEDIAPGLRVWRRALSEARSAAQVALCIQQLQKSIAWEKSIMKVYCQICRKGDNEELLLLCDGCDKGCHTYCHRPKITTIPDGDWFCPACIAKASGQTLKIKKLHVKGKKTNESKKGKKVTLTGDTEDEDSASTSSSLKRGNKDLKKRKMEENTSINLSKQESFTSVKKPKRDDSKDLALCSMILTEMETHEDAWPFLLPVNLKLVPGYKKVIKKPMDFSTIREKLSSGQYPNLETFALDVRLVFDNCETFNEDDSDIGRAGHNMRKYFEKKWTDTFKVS
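Multi-concentration screen (max 110 uM) measuring displacement of acetylated histone H3 peptide from BAZ2B by AlphaScreen, using 50 nM protein, 50 nM peptide and 10 ug/mL streptavidin donor plus Ni-chelate acceptor beads.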
G9a inh = blocks human histone lysine methyltransferase G9a; Q96KQ7; G9a H3K9 monomethylation, AlphaScreen, 2 h; Potency, µM (doses to about 102 µM), for the others: top-dose activity, negative = inhibition, most hits filed as inhibitors; 350,000 compounds, 8.8% hits; AID 504332; note: potency is the fitted concentration of half-maximal effect; % is set by controls: 0 for no effect and ±100 for the full control effect; nearly all actives have a fitted effect of over 75% in size
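G9a (20 nM) preincubated 15 min RT with compounds, then 500 nM biotinylated H3K9 peptide and 20 uM SAM added; 2 h RT reaction. Monomethyl-H3K9 product detected by AlphaScreen with anti-H3K9me1 antibody, streptavidin donor and anti-rabbit IgG acceptor beads.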
HP1b binding inh = inhibitors of HP1-beta chromodomain binding to methylated histone tails. AID 540317. AlphaScreen HP1-beta / biotin-H3K9me3 peptide binding. Potency, µM (series often up to 114 µM), without a hit: at the top dose activity change, negative = inhibition, usual class: inhibitors. 390,000 compounds, 0.56% hits; note: potency is the fitted concentration of half-maximal effect; nearly all actives have a fitted effect of over 70% in size
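AlphaScreen: HP1-beta (50 nM) preformed 30 min with biotin-H3(1-18)K9me3 peptide (50 nM) in PBS pH 7.4, 0.01% Tween-20. Compound added for 30 min at RT, then streptavidin donor/nickel chelate acceptor beads (10 ug/mL) for 30 min.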
Six1-Eya2 blk = blocks human Six1 binding to Eya2; Q15475+O00167; AlphaScreen GST-Six1/His-Eya2 binding, biochemical; active compounds read low; activity change, % (concentration not given with the values); 360,000 compounds, 0.56% hits; AID 651725; in the data active = activity change below about -65%; inconclusive = mostly about -30% to -63%; note: % is set by controls: 0 for no effect and ±100 for the full control effect
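Compounds are tested against tagged Six1 and Eya2 proteins bridged by glutathione donor and nickel acceptor beads; after a one-hour incubation at 37 °C without light, AlphaScreen emission is recorded.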
CtBP-E1A blk = inhibitors of CtBP/E1A interaction; AlphaScreen GST-E1A/His-CtBP binding, 1536-well; active compounds read low; activity change, % (concentration not given with the values); 340,000 compounds, 0.49% hits; in the data active = activity change below about -65%; inconclusive = mostly about -30% to -63%; note: % is set by controls: 0 for no effect and ±100 for the full control effect
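In 5 uL wells, 23 nL compound meets equimolar GST-E1A and His-CtBP (5X stock 125 nM each) for 2 h, 37 °C. Beads (5X, 50 ug/mL) then 1 h, 37 °C, dark.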
An asterisk follows results filed as active; ? = inconclusive; · = no result shown; [ ] = remark or other dose. Unless noted, calls come from the whole dose curve; as a rule, active = well fitted inhibition curve with a large enough effect; inconclusive = small, poorly fitted or top-dose-only effect; inactive = no such curve, though single readings can be large or run the other way.

SMILES	JMJD2A Tudor inh	BAZ2B block	G9a inh	HP1b binding inh	Six1-Eya2 blk	CtBP-E1A blk
O=C(c1cccs1)N1CCN(c2cccc(Cl)c2)CC1	1%	-2%	32%	41%	-3	-6
N#Cc1c(C(F)(F)F)cc(-c2ccco2)nc1SCc1ccncc1	4%	7%	?	60%	9	12
Cc1cc(OC(C)C(=O)N(Cc2ccc(N(C)C)cc2)Cc2ccco2)ccc1Cl (stereo not given)	14µM*	13µM*	13µM*	-27%	·	·
Cc1nccn1CC(=O)c1ccc(O)c(O)c1	20µM*	56µM*	10%[0.501 µM]	20%	1	1
CCOCCCNc1nc2c(S(=O)(=O)c3ccc(CC)cc3)nnn2c2ccc(Cl)cc12	17%	3%	1%[59 µM]	44%	·	·
COc1cc(C(=O)NC(c2ccccc2)c2ccccc2)cc(OC)c1C	-6%	?	50µM*	15%	2	3
Cc1ccc(NC(=O)C2CCN(c3nc(-c4ccc(C(C)C)cc4)no3)CC2)c(Cl)c1	-18%	8%	15%[59 µM]	18%[57 µM]	·	·
CCNC(=O)Nc1nc2ccccc2s1	-2%	-4%	-5%	31%	2	10
COc1cccc(/C=C/C(=O)OCC(=O)c2ccccc2)c1OC	24%	·	·	101%	8	·
Cc1cccc2cc(C#N)c(SCC#N)nc12	-32%	1%	25µM*	10%	-5	·
CCN1CCN(c2ccc(S(=O)(=O)N3CCCCC3)cc2NC(=O)/C=C/c2cc(OC)ccc2OC)CC1	-24%	?	?	3%	-21	-25
O=C(CC1N=C2c3ccccc3N=C(SCc3ccccc3Cl)N2C1=O)NCc1cccs1 (stereo not given)	-24%	-13%	4%[59 µM]	-7%	·	·
CCOC(=O)C(=O)NCC(c1cccnc1)N1CCN(c2ccccc2)CC1 (stereo not given)	-11%	-3%	-5%[59 µM]	47%	·	·
CCOc1cc([C@@H]2C[C@H]3CN(c4ccccc4)C(=O)[C@]34CCCN24)ccc1OC	-7%	-18%	50µM*	17%	0	-3
CCc1ccc(NC(=O)CCc2nc3sc4c(c3c(=O)[nH]2)CCCC4)cc1	-30%	-37%	-34%	30%	3	5
COc1ccc(OC)c(CNc2ncc(-c3cccc([N+](=O)[O-])c3)n2C)c1	45µM*	50µM*	28µM*	14µM*	-13	·
CCc1nnc(NC(=O)C2CC(=O)N(C3CCCC3)C2)s1 (stereo not given)	2%	8%	?	13%	-4	1
Cc1ccc(OCC(=O)N(C)CCc2ccccn2)cc1	10µM*	?	20%[2.33 µM]	-16%	6	8
COc1ccc(Cl)cc1NC(=O)CCS(=O)(=O)c1cccc2nonc12	-22%	-18%	-23%[59 µM]	29%	·	·
CCN1CCN(c2ccc([N+](=O)[O-])c(Sc3nc4ccccc4[nH]3)c2)CC1	-34%	-27%	32µM*	?	-9	-16
CC(=O)/C(=N/Nc1ccc([N+](=O)[O-])cc1)N1CCCc2ccccc21	?	?	22µM*	?	0	2
Cc1cc(Cl)cc2c1NC(=O)[C@]21[C@@H]2C(=O)N(Cc3ccccc3)C(=O)[C@@H]2[C@@H]2CCCN21	?	?	?	-11%	-8	-4
CCCCn1c(=O)[nH]c(=O)c2c1nc(-c1ccc(-c3ccccc3Br)o1)n2CC	-19%	-9%	10µM*	16%	6	2
O=C(CSc1nc2ccccc2[nH]1)NCCc1ccc(Cl)cc1	-27%	0%	18%[59 µM]	21%	13	21
COC(=O)c1ccccc1NC(=S)N(C)C	-13%	-1%	25%[59 µM]	3%	8	-17
SMILES	JMJD2A Tudor inh	BAZ2B block	G9a inh	HP1b binding inh	Six1-Eya2 blk	CtBP-E1A blk
CC(C)c1ccc(OCCCCN2CCCCC2)cc1	0.79µM*	79µM*	-12%	?	8	-18
O=C(N/C(=C\c1ccco1)C(=O)N1CCOCC1)c1ccco1	-6%	4%	32µM*	20%	-3	1
COc1ccc(OC)c(CNC(=O)c2cc3c(=O)oc4ccc(C)cc4c3s2)c1	-9%	-11%	-1%[59 µM]	28%	·	·
Cn1c(N)c(C(=O)Nc2ccccc2F)sc1=S	-33%	-33%	50µM*	?	-4	·
O=C(Nc1sc2c(c1C(=O)O)CCCC2)C(=O)N1CCOCC1	-28%	-31%	?	20%	-1	1
CCc1ccc(-n2c(=O)c3sc4ccccc4c3n(CC(=O)N(CC)Cc3ccccc3)c2=O)cc1	3%	-15%	-1%[59 µM]	52%	·	·
CCOc1ccc(N/C(C)=C/C(=O)c2ccc(C)o2)cc1	3%	?	50µM*	20%	4	5
Cc1ccc(C(=O)Nn2c(O)c(C=C3N=c4ccccc4=N3)sc2=S)cc1	-26%	-6%	7%[59 µM]	16%	0	1
Cc1ccsc1CN(C(=O)COc1ccc(Cl)cc1)C1CCS(=O)(=O)C1 (stereo not given)	-7%	-11%	3%[59 µM]	32%	·	·
Cc1ccc(/C=C/c2onc(C)c2S(=O)(=O)N2CCC(C(=O)N3CCOc4ccc(C)cc43)CC2)cc1	-27%	-18%	8%[59 µM]	2%[57 µM]	·	·
Cc1cccc(N2CCN(S(=O)(=O)c3ccc(F)c(C(=O)Nc4ccc(C(C)C)cc4)c3)CC2)c1C	-22%	0%	6%[59 µM]	-8%	·	·
COCC(C)Nc1ccc(S(=O)(=O)N2CCCC2)cc1[N+](=O)[O-] (stereo not given)	-17%	-17%	21%[59 µM]	-9%	-6	0
Cc1ccc(S(=O)(=O)NNC(=O)c2csnn2)cc1	18µM*	-5%	?	19%	6	12
CC(=O)N1CCN(c2ccc(N)cc2)CC1	-14%	?	-13%[2.33 µM]	18%	·	·
Cc1[nH]n(-c2ccccc2)c(=O)c1N=Nc1ccccc1O	?	?	?	-39%	-87*	-81*
Cc1nn2c(-c3ccc(S(=O)(=O)N4CCN(CCO)CC4)o3)nnc2c2ccccc12	-14%	-19%	10%	27%	?	-75*
O=C1CC(c2ccco2)CC(O)=C1C=NCCO (stereo not given)	-4%	12%	79µM*	33%	-1	3
CN(C)c1cccc(C(=O)NNC(=S)NC2CC3CCC2C3)c1 (stereo not given)	?	-26%	50µM*	?	7	-1
CSc1ccc(/C=N/Nc2cccc(C(=O)O)c2)cc1	4µM*	8.9µM*	4µM*	10µM*	?	-17
CCOc1ccc(-c2cc(OC(=O)c3ccccc3)c3c(C)oc(C)c3c(=O)c2)cc1	?	35µM*	11µM*	-8%	·	·
CS(=O)(=O)c1ccc(C(=O)OC2CCOC2=O)cc1[N+](=O)[O-] (stereo not given)	-27%	-23%	50µM*	6%	-13	-14
O=C(NN=Cc1ccc(O)cc1)C(=O)NN=Cc1ccc(O)cc1	-8%	·	·	43%	-6	-4
Cn1cc([N+](=O)[O-])c(C(=O)NNC(=O)c2ccc([N+](=O)[O-])cc2)n1	?	-11%	45µM*	?	-2	·
